Reference: the supplement of paper PMC8728848
This is one part of a sample in which the strongest signals are shown more often than they occur.

Assays:
Experiment in all cases: glycan array binding signal (z-score within array); higher = stronger binding
Conditions in all cases: glycan notation: IUPAC condensed, linker removed
Fuc(a1-2)Gal = target: Fuc(a1-2)Gal
In short: (§1)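 Glycan array binding is given as a within-array Z-score, which can be read as non-binding when negative. The arrays, 3228 of them, came from the Consortium for Functional Glycomics database and were retained only where the protein sequence was available. Z-scores were averaged across arrays of the same protein sequence at different concentrations or buffers and across linkers.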

[1] = target: Fuc(a1-2)Gal(b1-3)GalNAc(b1-3)Gal
In short: as §1

[2] = target: Fuc(a1-2)Gal(b1-4)[Fuc(a1-3)]GlcNAc
In short: as §1

[3] = target: Fuc(a1-2)Gal(b1-4)[Fuc(a1-3)]GlcNAc(b1-2)Man(a1-3)[Fuc(a1-2)Gal(b1-4)[Fuc(a1-3)]GlcNAc(b1-2)Man(a1-6)]Man(b1-4)GlcNAc(b1-4)[Fuc(a1-6)]GlcNAc
In short: as §1

Fuc(a1-2)[Gal(a1-3)]Gal = target: Fuc(a1-2)[Gal(a1-3)]Gal
In short: as §1

[4] = target: Fuc(a1-2)[Gal(a1-3)]Gal(b1-3)GlcNAc(b1-6)GalNAc
In short: as §1

[5] = target: Fuc(a1-2)[Gal(a1-3)]Gal(b1-4)GlcNAc(b1-2)Man
In short: as §1

[6] = target: Fuc(a1-2)[GalNAc(a1-3)]Gal
In short: as §1

[7] = target: Fuc(a1-2)[GalNAc(a1-3)]Gal(b1-4)Glc
In short: as §1

[8] = target: Fuc(a1-2)[GalNAc(a1-3)]Gal(b1-4)GlcNAc
In short: as §1

[9] = target: Fuc(a1-2)[GalNAc(a1-3)]Gal(b1-4)GlcNAc(b1-2)Man(a1-3)[Fuc(a1-2)[GalNAc(a1-3)]Gal(b1-4)GlcNAc(b1-2)Man(a1-6)]Man(b1-4)GlcNAc(b1-4)[Fuc(a1-6)]GlcNAc
In short: as §1

[10] = target: Fuc(a1-2)[GalNAc(a1-3)]Gal(b1-4)GlcNAc(b1-3)GalNAc
In short: as §1

[11] = target: Fuc(a1-3)[Gal(b1-4)]Glc6S
In short: as §1

[12] = target: Fuc(a1-3)[GalNAc(b1-4)]GlcNAc
In short: as §1

Fuc(a1-4)GlcNAc = target: Fuc(a1-4)GlcNAc
In short: as §1

[13] = target: Gal(a1-3)Gal(b1-3)GlcNAc(b1-3)GalNAc
In short: as §1

[14] = target: Gal(a1-3)Gal(b1-4)GlcNAc(b1-6)GalNAc
In short: as §1

[15] = target: Gal(a1-4)Gal(b1-4)GlcNAc(b1-2)Man(a1-3)[Gal(a1-4)Gal(b1-4)GlcNAc(b1-2)Man(a1-6)]Man(b1-4)GlcNAc(b1-4)GlcNAc
In short: as §1

Gal(b1-3)Gal(b1-4)GlcNAc = target: Gal(b1-3)Gal(b1-4)GlcNAc
In short: as §1

[16] = target: Gal(b1-3)GlcNAc(b1-2)Man(a1-3)[Gal(b1-3)GlcNAc(b1-2)Man(a1-6)]Man(b1-4)GlcNAc(b1-4)GlcNAc
In short: as §1

[17] = target: Gal(b1-3)GlcNAc(b1-3)Gal(b1-4)GlcNAc(b1-2)Man(a1-3)[Gal(b1-3)GlcNAc(b1-3)Gal(b1-4)GlcNAc(b1-2)Man(a1-6)]Man(b1-4)GlcNAc(b1-4)GlcNAc
In short: as §1

[18] = target: Gal(b1-3)[Fuc(a1-4)]GlcNAc(b1-2)Man
In short: as §1

[19] = target: Gal(b1-3)[Fuc(a1-4)]GlcNAc(b1-3)Gal(b1-3)[Fuc(a1-4)]GlcNAc
In short: as §1

[20] = target: Gal(b1-3)[Neu5Ac(b2-6)]GalNAc
In short: as §1

Gal(b1-4)Glc = target: Gal(b1-4)Glc
In short: as §1

Gal(b1-4)GlcNAc(b1-2)Man = target: Gal(b1-4)GlcNAc(b1-2)Man
In short: as §1

[21] = target: Gal(b1-4)GlcNAc(b1-2)Man(a1-6)Man(b1-4)GlcNAc(b1-4)GlcNAc
In short: as §1

[22] = target: Gal(b1-4)GlcNAc(b1-3)Gal(b1-4)GlcNAc(b1-3)Gal(b1-4)GlcNAc(b1-2)Man(a1-3)[Gal(b1-4)GlcNAc(b1-3)Gal(b1-4)GlcNAc(b1-3)Gal(b1-4)GlcNAc(b1-2)Man(a1-6)]Man(b1-4)GlcNAc(b1-4)[Fuc(a1-6)]GlcNAc
In short: as §1

[23] = target: Gal(b1-4)GlcNAc(b1-3)Gal(b1-4)GlcNAc(b1-3)Gal(b1-4)GlcNAc(b1-2)[Gal(b1-4)GlcNAc(b1-3)Gal(b1-4)GlcNAc(b1-3)Gal(b1-4)GlcNAc(b1-6)]Man(a1-6)[Gal(b1-4)GlcNAc(b1-3)Gal(b1-4)GlcNAc(b1-3)Gal(b1-4)GlcNAc(b1-2)Man(a1-3)]Man(b1-4)GlcNAc(b1-4)[Fuc(a1-6)]GlcNAc
In short: as §1

B1: LBL-152 (Laetiporus bicolor), B0D650 (protein)
chain: MSNEYNPPLGIAFRLCGLASDRVLFSRVSPSPEVFHHPKSEVYPDQWFVAIPGSGQNAGCYAIKSKNTGKVLFSRMSPDPRVGHIDGDGKYPDNWFKFEAGSGKYAGYFRLRAVASDTVLVSRTSTGTDTQVINYPATSAKYDDQYFTILFDHHHHHH
For B1, the “glycan array binding signal (z-score)” value (Fuc(a1-2)Gal) was -0.151, the “glycan array binding signal (z-score)” value [1] was -0.162 and the “glycan array binding signal (z-score)” value [2] was -0.157. The “glycan array binding signal (z-score)” value [3] was -0.147, the “glycan array binding signal (z-score)” value (Fuc(a1-2)[Gal(a1-3)]Gal) was -0.145 and the “glycan array binding signal (z-score)” value [4] was -0.156. For the same binder, the “glycan array binding signal (z-score)” value [5] was -0.153, the “glycan array binding signal (z-score)” value [6] was -0.151 and the “glycan array binding signal (z-score)” value [7] was -0.157. The “glycan array binding signal (z-score)” value [8] was -0.156, the “glycan array binding signal (z-score)” value [9] was -0.156 and the “glycan array binding signal (z-score)” value [10] was -0.155. For the same binder, the “glycan array binding signal (z-score)” value [11] was -0.156, the “glycan array binding signal (z-score)” value [12] was -0.141 and the “glycan array binding signal (z-score)” value (Fuc(a1-4)GlcNAc) was -0.151. For the same binder, the “glycan array binding signal (z-score)” value [13] was -0.158, the “glycan array binding signal (z-score)” value [14] was -0.162 and the “glycan array binding signal (z-score)” value [15] was -0.132. For the same binder, the “glycan array binding signal (z-score)” value (Gal(b1-3)Gal(b1-4)GlcNAc) was -0.158, the “glycan array binding signal (z-score)” value [16] was -0.154 and the “glycan array binding signal (z-score)” value [17] was -0.136. The “glycan array binding signal (z-score)” value [18] was -0.159, the “glycan array binding signal (z-score)” value [19] was -0.16 and the “glycan array binding signal (z-score)” value [20] was -0.154. For the same binder, the “glycan array binding signal (z-score)” value (Gal(b1-4)Glc) was -0.156, the “glycan array binding signal (z-score)” value (Gal(b1-4)GlcNAc(b1-2)Man) was -0.148 and the “glycan array binding signal (z-score)” value [21] was -0.156. For the same binder, the “glycan array binding signal (z-score)” value [22] was 5.46 and the “glycan array binding signal (z-score)” value [23] was 4.41.
